# Data from the supplement of paper PMC11732987, “Enantioselective OTUD7B fragment discovery through chemoproteomics screening and high-throughput optimisation” (Communications Chemistry, 2025).
# Unmarked numbers belong to inactive results.
# Compound: OC1CN(Cc2sccc12)C(=O)CCl
# Assay: log2 ratio of Biotin-Ahx-Ub-VS probe labelling (compound/DMSO); higher = less target engagement, active = hit call of the paper (q ≤ 0.05, log2 ratio ≤ -1)
# Settings: compound concentration: 50uM; treatment time: 3 h
# Procedure: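 Round 2 competitive ABPP in HEK293T lysate. Purified HTC-D2B compounds were tested at 50 and 200 µM for 3 h, followed by Biotin-Ahx-Ub-VS enrichment and diaPASEF LC-MS/MS. Values are the average log2 ratio (compound/DMSO) from an unpaired t-test (n=3 treated, n=26 DMSO).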
# UniProt P40818, sequence (P40818 whole entry): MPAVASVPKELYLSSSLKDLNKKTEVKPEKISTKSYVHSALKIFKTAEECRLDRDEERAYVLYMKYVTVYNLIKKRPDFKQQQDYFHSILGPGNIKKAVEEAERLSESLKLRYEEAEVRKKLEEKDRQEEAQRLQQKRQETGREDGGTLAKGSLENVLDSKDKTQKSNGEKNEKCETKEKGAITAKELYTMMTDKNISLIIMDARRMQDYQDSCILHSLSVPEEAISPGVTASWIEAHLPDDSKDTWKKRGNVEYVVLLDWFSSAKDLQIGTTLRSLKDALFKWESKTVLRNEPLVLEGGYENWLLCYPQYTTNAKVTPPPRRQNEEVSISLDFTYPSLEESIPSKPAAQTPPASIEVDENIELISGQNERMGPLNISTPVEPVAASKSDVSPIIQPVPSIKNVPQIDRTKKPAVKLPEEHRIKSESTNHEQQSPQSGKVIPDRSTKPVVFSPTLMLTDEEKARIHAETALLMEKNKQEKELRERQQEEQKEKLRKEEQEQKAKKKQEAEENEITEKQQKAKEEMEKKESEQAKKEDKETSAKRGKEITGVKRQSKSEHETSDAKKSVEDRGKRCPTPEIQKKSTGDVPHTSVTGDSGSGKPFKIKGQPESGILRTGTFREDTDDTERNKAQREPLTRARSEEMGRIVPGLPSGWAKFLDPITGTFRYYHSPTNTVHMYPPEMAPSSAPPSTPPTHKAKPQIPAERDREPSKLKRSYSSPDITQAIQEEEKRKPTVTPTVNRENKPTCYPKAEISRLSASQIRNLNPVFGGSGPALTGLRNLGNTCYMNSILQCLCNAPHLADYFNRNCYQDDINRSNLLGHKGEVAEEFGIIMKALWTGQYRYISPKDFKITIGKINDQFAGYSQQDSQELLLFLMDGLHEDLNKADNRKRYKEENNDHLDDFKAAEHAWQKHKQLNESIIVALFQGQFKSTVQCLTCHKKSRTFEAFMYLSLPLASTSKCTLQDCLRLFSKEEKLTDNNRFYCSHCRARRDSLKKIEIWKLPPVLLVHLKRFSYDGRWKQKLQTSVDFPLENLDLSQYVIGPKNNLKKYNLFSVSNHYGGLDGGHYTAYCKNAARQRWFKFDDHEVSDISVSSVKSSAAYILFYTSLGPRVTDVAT
# UniProt Q01804, sequence (Q01804 whole entry): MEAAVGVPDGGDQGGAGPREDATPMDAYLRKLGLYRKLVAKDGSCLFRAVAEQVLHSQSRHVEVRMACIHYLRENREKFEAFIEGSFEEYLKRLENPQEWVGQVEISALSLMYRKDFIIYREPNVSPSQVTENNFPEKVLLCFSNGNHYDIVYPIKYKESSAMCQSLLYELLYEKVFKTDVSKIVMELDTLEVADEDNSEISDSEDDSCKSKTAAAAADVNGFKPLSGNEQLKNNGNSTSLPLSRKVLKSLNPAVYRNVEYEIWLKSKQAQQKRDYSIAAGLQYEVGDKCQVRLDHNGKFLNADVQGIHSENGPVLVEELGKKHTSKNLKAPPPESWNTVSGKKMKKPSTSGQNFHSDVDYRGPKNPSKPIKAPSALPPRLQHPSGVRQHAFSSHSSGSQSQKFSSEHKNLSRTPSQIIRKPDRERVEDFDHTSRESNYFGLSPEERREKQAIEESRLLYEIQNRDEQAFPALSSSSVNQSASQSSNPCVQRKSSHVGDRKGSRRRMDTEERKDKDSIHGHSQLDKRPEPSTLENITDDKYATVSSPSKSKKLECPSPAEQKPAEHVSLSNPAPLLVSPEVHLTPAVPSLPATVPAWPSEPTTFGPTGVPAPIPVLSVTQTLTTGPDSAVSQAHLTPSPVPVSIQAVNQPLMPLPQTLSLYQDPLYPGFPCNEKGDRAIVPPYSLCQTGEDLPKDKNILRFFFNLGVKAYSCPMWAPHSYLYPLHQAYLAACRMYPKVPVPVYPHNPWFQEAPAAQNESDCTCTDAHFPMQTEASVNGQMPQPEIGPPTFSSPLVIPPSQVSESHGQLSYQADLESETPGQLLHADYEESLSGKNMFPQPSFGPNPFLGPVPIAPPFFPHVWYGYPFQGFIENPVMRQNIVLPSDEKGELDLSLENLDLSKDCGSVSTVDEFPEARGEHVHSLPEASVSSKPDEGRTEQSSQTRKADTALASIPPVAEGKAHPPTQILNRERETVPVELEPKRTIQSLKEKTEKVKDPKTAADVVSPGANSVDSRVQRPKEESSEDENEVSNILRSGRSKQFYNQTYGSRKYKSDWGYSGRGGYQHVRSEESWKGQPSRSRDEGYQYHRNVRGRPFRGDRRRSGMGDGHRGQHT
# UniProt Q53GS9, sequence (Q53GS9 whole entry): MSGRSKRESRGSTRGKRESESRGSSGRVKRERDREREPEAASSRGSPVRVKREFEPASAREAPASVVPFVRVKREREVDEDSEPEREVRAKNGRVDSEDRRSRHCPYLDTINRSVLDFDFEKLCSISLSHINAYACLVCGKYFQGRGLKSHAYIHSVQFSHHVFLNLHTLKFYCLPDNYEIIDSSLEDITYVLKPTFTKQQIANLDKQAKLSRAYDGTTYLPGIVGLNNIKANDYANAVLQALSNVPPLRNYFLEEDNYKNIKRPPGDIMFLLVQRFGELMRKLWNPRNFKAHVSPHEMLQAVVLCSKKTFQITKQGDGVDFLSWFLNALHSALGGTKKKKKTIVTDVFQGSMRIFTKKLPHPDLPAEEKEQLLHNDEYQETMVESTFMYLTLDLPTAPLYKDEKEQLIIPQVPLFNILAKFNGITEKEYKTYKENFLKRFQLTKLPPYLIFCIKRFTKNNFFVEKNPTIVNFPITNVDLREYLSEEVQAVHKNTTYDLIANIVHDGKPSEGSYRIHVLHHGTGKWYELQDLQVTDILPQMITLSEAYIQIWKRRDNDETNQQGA
# UniProt P62068, sequence (P62068 whole entry): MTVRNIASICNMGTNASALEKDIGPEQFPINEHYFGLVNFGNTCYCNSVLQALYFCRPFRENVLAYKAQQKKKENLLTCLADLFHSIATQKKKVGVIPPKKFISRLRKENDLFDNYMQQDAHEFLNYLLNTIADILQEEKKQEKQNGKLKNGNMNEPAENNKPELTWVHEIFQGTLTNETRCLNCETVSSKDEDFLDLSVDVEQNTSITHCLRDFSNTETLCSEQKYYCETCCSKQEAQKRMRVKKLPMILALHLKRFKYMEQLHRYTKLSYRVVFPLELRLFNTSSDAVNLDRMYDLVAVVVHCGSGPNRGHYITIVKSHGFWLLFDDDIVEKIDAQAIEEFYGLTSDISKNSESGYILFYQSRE
# UniProt Q92560, sequence (Q92560 whole entry): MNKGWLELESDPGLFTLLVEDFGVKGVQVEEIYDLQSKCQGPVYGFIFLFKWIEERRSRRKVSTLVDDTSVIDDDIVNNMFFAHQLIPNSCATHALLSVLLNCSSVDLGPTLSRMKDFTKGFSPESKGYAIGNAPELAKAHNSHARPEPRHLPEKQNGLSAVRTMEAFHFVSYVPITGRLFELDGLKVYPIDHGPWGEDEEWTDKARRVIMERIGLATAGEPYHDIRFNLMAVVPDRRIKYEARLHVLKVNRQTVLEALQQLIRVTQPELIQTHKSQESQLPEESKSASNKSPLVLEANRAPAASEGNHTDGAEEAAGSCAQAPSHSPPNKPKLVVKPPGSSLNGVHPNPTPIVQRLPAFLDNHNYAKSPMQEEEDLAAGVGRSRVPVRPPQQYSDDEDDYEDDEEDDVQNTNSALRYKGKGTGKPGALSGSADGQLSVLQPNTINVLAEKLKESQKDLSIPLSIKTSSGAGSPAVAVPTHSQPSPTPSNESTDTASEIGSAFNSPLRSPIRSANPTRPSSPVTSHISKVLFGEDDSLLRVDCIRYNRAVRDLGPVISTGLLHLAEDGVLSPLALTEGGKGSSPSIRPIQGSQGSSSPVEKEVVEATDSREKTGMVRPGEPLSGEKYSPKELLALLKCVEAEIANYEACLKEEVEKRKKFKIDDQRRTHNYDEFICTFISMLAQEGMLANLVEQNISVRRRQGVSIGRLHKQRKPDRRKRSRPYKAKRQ
# UniProt Q96FW1, sequence (Q96FW1 whole entry): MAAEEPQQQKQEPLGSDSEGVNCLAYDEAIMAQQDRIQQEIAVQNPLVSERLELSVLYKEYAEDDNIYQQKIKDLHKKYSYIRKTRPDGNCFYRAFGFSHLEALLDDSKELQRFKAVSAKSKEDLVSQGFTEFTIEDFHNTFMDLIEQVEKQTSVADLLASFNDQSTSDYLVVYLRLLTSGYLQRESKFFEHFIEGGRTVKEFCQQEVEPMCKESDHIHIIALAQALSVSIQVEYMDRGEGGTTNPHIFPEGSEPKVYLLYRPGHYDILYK
# UniProt Q70EL2, sequence (Q70EL2 whole entry): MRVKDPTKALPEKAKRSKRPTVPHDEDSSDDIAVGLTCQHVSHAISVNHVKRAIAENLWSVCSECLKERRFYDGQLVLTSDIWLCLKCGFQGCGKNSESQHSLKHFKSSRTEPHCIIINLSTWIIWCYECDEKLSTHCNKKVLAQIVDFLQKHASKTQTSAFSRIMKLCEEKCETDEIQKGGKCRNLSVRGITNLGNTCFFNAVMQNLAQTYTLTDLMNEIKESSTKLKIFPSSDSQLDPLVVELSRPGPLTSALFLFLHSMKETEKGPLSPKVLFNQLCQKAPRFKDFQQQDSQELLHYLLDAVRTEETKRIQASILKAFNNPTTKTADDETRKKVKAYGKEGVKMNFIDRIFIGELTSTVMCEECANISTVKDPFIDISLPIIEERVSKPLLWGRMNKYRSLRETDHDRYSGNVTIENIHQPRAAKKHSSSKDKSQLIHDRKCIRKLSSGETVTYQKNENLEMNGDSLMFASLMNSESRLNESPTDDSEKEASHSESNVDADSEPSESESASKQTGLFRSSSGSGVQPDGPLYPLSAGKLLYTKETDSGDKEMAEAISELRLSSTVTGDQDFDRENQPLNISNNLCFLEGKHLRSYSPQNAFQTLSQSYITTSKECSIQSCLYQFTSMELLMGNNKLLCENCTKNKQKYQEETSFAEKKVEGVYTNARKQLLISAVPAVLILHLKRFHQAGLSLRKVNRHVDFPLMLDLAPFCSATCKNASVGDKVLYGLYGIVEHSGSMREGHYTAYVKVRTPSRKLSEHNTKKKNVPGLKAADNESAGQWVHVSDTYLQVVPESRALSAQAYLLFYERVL
row,Target,log2 ratio of Biotin-Ahx-Ub-VS probe labelling
1,USP10 (UniProt Q14694),-0.166
2,UniProt Q8TE49,-1.87 (active)
3,PRPF8 (UniProt Q6P2Q9),0.0584
4,COPS5 (UniProt Q92905),0.136
5,USP46 (UniProt P62068),-0.289
6,USP39 (UniProt Q53GS9),-0.0158
7,USP16 (UniProt Q9Y5T5),-0.903
8,USP36 (UniProt Q9P275),-0.243
9,USP19 (UniProt O94966),-0.389
10,UniProt Q70EL2,0.0417
11,USP12 (UniProt O75317),-0.0752
12,USP8 (UniProt P40818),-0.266
13,BAP1 (UniProt Q92560),-0.416
14,OTUB1 (UniProt Q96FW1),0.196
15,VCPIP1 (UniProt Q96JH7),-0.309
16,USP48 (UniProt Q86UV5),-0.157
17,ATXN3 (UniProt P54252),-0.216
18,USP5 (UniProt P45974),0.084
19,OTUD4 (UniProt Q01804),-0.695
20,USP15 (UniProt Q9Y4E8),-0.214

# Same assay, conditions: compound concentration: 200uM; treatment time: 3 h
row,Target,log2 ratio of Biotin-Ahx-Ub-VS probe labelling
1,USP10 (UniProt Q14694),-0.00161
2,UniProt Q8TE49,-2.68 (active)
3,PRPF8 (UniProt Q6P2Q9),0.0922
4,COPS5 (UniProt Q92905),-0.0875
5,USP46 (UniProt P62068),-0.565
6,USP39 (UniProt Q53GS9),0.0541
7,USP16 (UniProt Q9Y5T5),-0.0352
8,USP36 (UniProt Q9P275),-0.0665
9,USP19 (UniProt O94966),-0.703
10,UniProt Q70EL2,-0.242
11,USP12 (UniProt O75317),-0.294
12,USP8 (UniProt P40818),-0.144
13,BAP1 (UniProt Q92560),-0.818
14,OTUB1 (UniProt Q96FW1),-0.0449
15,VCPIP1 (UniProt Q96JH7),-0.285
16,USP48 (UniProt Q86UV5),-0.225
17,ATXN3 (UniProt P54252),-0.0796
18,USP5 (UniProt P45974),0.198
19,OTUD4 (UniProt Q01804),-1.48 (active)
20,USP15 (UniProt Q9Y4E8),-0.404
